Inconclusive results are not listed. Activity calls are given as the source filed them. Calls follow the shape of the dose curve; as a rule, active = well fitted curve in the direction sought with a large enough effect; inconclusive = small, poorly fitted or top-dose-only effect, or another doubt; inactive = no such curve, though single readings can be large; an effect the other way counts as inactive or inconclusive.
Assays:
[1] = qHTS of pediatric cancer cell lines to identify multiple opportunities for drug repurposing: Primary screen for OHS-50 cells (AID 1347103); also: nearly all actives have a fitted effect of over 40% in size
Outline: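 Cells (500-1,000/well) rested 5 h, then received compounds for 48 h; metabolically active cells were measured by CellTiter-Glo luminescence. Final concentrations spanned up to 46 µM (MIPE, 11-point) or 0.59 nM-46 µM (NPC, 8-point) in primary screens, 11-point in follow-ups.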

[2] = qHTS of pediatric cancer cell lines to identify multiple opportunities for drug repurposing: Primary screen for RD cells (AID 1347104); also: nearly all actives have a fitted effect of over 55% in size
Outline: (§1)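 Phenotypic viability qHTS, 48 h compound exposure, CellTiter-Glo luminescence read-out; multi-concentration dosing so that potency and efficacy derive directly from the primary screen's curves.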

[3] = qHTS of pediatric cancer cell lines to identify multiple opportunities for drug repurposing: Primary screen for MG 63 (6-TG R) cells (AID 1347105); also: nearly all actives have a fitted effect of over 50% in size
Outline: as §1

[4] = qHTS of pediatric cancer cell lines to identify multiple opportunities for drug repurposing: Primary screen for control Hh wild type fibroblast cells (AID 1347106);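 also: series mostly up to about 46 µM; a drop in luminescence marks cytotoxicity and a rise apparent proliferation; nearly all actives have a fitted effect of over 55% in size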
Outline: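 Viability after 48 h compound treatment at 37C, 500-1,000 cells/well, read as ATP luminescence with CellTiter-Glo. Primary screens used 11-point (MIPE, 0.78 nM-46 µM) or 8-point (NPC, 0.59 nM-46 µM) final concentrations; follow-up screens used 11-point dilutions.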

[5] = qHTS of pediatric cancer cell lines to identify multiple opportunities for drug repurposing: Primary screen for Rh30 cells (AID 1347107); also: series mostly up to about 46 µM; nearly all actives have a fitted effect of over 75% in size
Outline: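 Cells (500-1,000/well) in growth media were settled 5 h at 37 degrees C, then given compounds for 48 h. Viability was read as CellTiter-Glo luminescence. Primary runs used MIPE at 11 points (0.78 nM-46 µM) and NPC at 8 points (0.59 nM-46 µM); follow-ups used 11 points.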

[6] = qHTS of pediatric cancer cell lines to identify multiple opportunities for drug repurposing: Primary screen for Rh41 cells (AID 1347108);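 also: series mostly up to about 46 µM; luminescence drop marks cytotoxic hits; nearly all actives have a fitted effect of over 70% in size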
Outline: as §1

Measured: Potency

COc1ccc2c(c1)c(CC(=O)OC/C=C(\C)CC/C=C(\C)CCC=C(C)C)c(C)n2C(=O)c1ccc(Cl)cc1
inactive: [1] | [2] | [3] | [4] | [5] | [6]

Cn1cc(S(C)=O)c(=O)c2ccc(F)cc21 (stereo not given)
inactive: [1] | [2] | [3] | [4] | [5] | [6]

CN1C(=O)CC(C)(c2ccccc2)C1=O (stereo not given)
inactive: [1] | [2] | [3] | [4] | [5] | [6]

CN1[C@@H]2CC[C@H]1CC(NC(=O)n1c(=O)[nH]c3ccccc31)C2 (stereo not given in full)
inactive: [1] | [2] | [3] | [4] | [5] | [6]

CC(CCc1ccc2c(c1)OCO2)NN (stereo not given)
inactive: [1] | [2] | [3] | [4] | [5] | [6]

CC(C)OP(=O)(CP(=O)(OC(C)C)OC(C)C)OC(C)C
inactive: [1] | [2] | [3] | [4] | [5] | [6]

Nc1ncnc2c1ncn2Cc1c(F)cccc1Cl
inactive: [1] | [2] | [3] | [4] | [5] | [6]

CCN(CC)CC(=O)Nc1c(C)cccc1C(=O)OC
inactive: [1] | [2] | [3] | [4] | [5] | [6]

CC(NC(CCc1ccccc1)C(=O)O)C(=O)N1C(=O)N(C)CC1C(=O)O (stereo not given)
inactive: [1] | [2] | [3] | [4] | [5] | [6]

O=C(Nc1ccc(S(=O)(=O)N2CCOCC2)cc1)c1cc(Cl)ccc1NS(=O)(=O)c1ccc(Cl)s1
inactive: [1] | [2] | [3] | [4] | [5] | [6]

CCCCC(O)/C=C(C)/C=C/C=C/C(=O)N1CCCC1=O (stereo not given)
inactive: [1] | [2] | [3] | [4] | [5] | [6]

Cc1ccc(O)cc1
inactive: [1] | [2] | [3] | [4] | [5] | [6]

CCN(CC)CC(=O)Oc1ccc(NC(C)=O)cc1
inactive: [1] | [2] | [3] | [4] | [5] | [6]

CCOC(=O)OCC/C(SC(=O)OCC)=C(\C)N(C=O)Cc1cnc(C)nc1N
inactive: [1] | [2] | [3] | [4] | [5] | [6]

O=C(O)C1CCC1
inactive: [1] | [2] | [3] | [4] | [5] | [6]

O=C(O)c1ccc(OCCN2CCCCC2)cc1
inactive: [1] | [2] | [3] | [4] | [5] | [6]

CCOC(=O)C(=O)CCCCCCl
inactive: [1] | [2] | [3] | [4] | [5] | [6]

O=c1[nH]c2ccccc2c(=O)n1CCCl
inactive: [1] | [2] | [3] | [4] | [5] | [6]

CCS(=O)(=O)c1ccc(OC)c(C(=O)OC)c1
inactive: [1] | [2] | [3] | [4] | [5] | [6]

Nc1ncnc2nc[nH]c12
inactive: [1] | [2] | [3] | [4] | [5] | [6]

CCCCOCCOC(=O)c1cccnc1
inactive: [1] | [2] | [3] | [4] | [5] | [6]

Cc1ccc(-c2ccccc2C#N)cc1
inactive: [1] | [2] | [3] | [4] | [5] | [6]

Nc1ccc(O)cc1
inactive: [1] | [2] | [3] | [4] | [5] | [6]

CC(=O)CC/C=C(\C)CC/C=C(\C)CC/C=C(\C)CCC=C(C)C
inactive: [1] | [2] | [3] | [4] | [5] | [6]

Cc1sccc1Br
inactive: [1] | [2] | [3] | [4] | [5] | [6]

CC1c2ccccc2CN1NC(=O)c1ccc(Cl)c(S(N)(=O)=O)c1 (stereo not given)
inactive: [1] | [2] | [3] | [4] | [5] | [6]

COC(=O)C1=C(C)NC(C)=C(C(=O)OCCc2ccc(N3CCN(C(c4ccccc4)c4ccccc4)CC3)cc2)C1c1cccc([N+](=O)[O-])c1 (stereo not given)
inactive: [1] | [2] | [3] | [4] | [5] | [6]

C1N2CN3CN1CN(C2)C3
inactive: [1] | [2] | [3] | [4] | [5] | [6]

CCc1cccc2c(CCO)c[nH]c12
inactive: [1] | [2] | [3] | [4] | [5] | [6]

Cc1cccc(C)c1NC(=O)c1cc(S(N)(=O)=O)c(Cl)cc1O
inactive: [1] | [2] | [3] | [4] | [5] | [6]

— PubChem BioAssay (NCATS)
